The campaign covered roughly 52,000 compounds. About 4,300 (8.3%) were called active. No stated cut-off is given here; in the data, active means survival mostly below about 52% (no sharp cut-off); inactive means mostly above about 56%. The sample as a whole holds a higher share of actives than the screen did.
The compounds below were run on DeltatarO mutant (assay: S. aureus survival, RN4220 and DeltatarO strains – OD600, teichoic acid synthesis inhibitors, primary screen (AID 463173)). Conditions: S. aureus RN4220 wild type/DeltatarO growth, OD600, 18 h, stronger effect = lower value, screened at 18.75 µg/mL (by protocol).
With COC(=O)c1ccccc1NC(=O)Cn1c(CCC(=O)O)ccc1-c1cccs1 the survival was 54% (inactive). In the case of CCCC(=O)Oc1c(Sc2ccc(Cl)cc2)c(C)nn1-c1ccccc1, the survival is reported as 23% (active). With Cc1ccc(NC(=O)C2Cc3ccccc3N2C(=O)c2ccccc2)cc1Cl (configuration not stated) the survival was 78% (inactive). In the case of CCc1ccc(Nc2nn(-c3ccc(OC(F)(F)F)cc3)nc2C(C)=O)cc1, the survival is reported as 92% (inactive). Cc1ccccc1NS(=O)(=O)c1ccc2[nH]cc(C(=O)NC(C)c3ccccc3)c(=O)c2c1 (configuration not stated) was tested, and the survival was 90% (inactive). For COc1ccccc1CNC(=O)NCc1noc2ccc(C)cc12, the survival was 56% (inactive). For CN(CCC(N)=O)Cc1ccccc1, the survival was 75% (inactive). For O=C(Nc1ccccc1C(F)(F)F)N1CCN(c2ccc3nnc(-c4ccc(F)cc4)n3n2)CC1, the survival was 58% (inactive). COc1ccccc1NC(=O)c1sc2nc(-c3cc4ccccc4oc3=O)[nH]c(=O)c2c1C was tested, and the survival was 106% (inactive). For Cc1ccc2cccc(NC(=O)c3ccc(-c4cc(Cl)ccc4Cl)o3)c2n1, the survival was 71% (inactive). COc1cccc(NC(=O)CSc2nnc(COc3ccc(Cl)cc3)o2)c1 was tested, and the survival was 57% (active). COc1ccc(CNC(=O)CCS(=O)(=O)c2ccc3c(c2)CC(C)N3C(=O)C2CC2)cc1 (configuration not stated) was tested, and the survival was 95% (inactive). For CCn1c(SCC(=O)c2ccc(Br)cc2)nnc1-c1ccncc1, the survival was 99% (inactive). CCN(c1cccc(C)c1)S(=O)(=O)c1ccc2[nH]cc(C(=O)NCCCOC)c(=O)c2c1 was tested, and the survival was 67% (inactive). COc1cccc(CNC(=O)c2nnn(CC(=O)Nc3cc(Cl)ccc3C)c2N)c1 was tested, and the survival was 25% (active). With O=C(c1cccs1)c1cn(CCOc2ccccc2F)c2ccccc12 the survival was 104% (inactive). Cc1cccc(-c2nnc(SCC(=O)NC3CCCCC3)o2)c1 was tested, and the survival was 82% (inactive). With COc1ccc(N(C)C(=O)c2cn(C)c(=O)c3cc(OC)c(OC)cc23)cc1 the survival was 177% (inactive). For CCOC(=O)c1c(C)[nH]c(C)c1S(=O)(=O)N(C)CC(=O)Nc1cc(Cl)ccc1OC, the survival was 117% (inactive). In the case of O=C(CN1C(=O)C2(SCC(=O)N2c2cccc(Cl)c2)c2ccccc21)NC1CCCCC1 (configuration not stated), the survival is reported as 86% (inactive). With Cc1cccc(CS(=O)(=O)c2ncc(Cl)c(C(=O)NCc3ccccc3)n2)c1 the survival was -1% (active). For COc1cccc(C(C(=O)NCc2ccco2)N(C(=O)Cn2nnc3ccccc32)C2CC2)c1OC (configuration not stated), the survival was 107% (inactive). For CCn1c(=O)c2cc(C(=O)NCc3cc(OC)ccc3OC)sc2c2ccccc21, the survival was 54% (active). Cc1ccc(Cn2nnc3c(=O)[nH]c(C4CCN(C(=O)Cc5ccccc5F)CC4)nc32)cc1 was tested, and the survival was 69% (inactive). For COCCc1nn2c(=O)cc(COC(=O)c3ccco3)nc2s1, the survival was 92% (inactive). For Cc1ccc(-c2c3c(=O)n(C)c(=O)n(C)c3c3c(C(F)(F)F)nc4ccccc4n23)cc1, the survival was 77% (inactive). With Cc1ccc(Nc2nnc(-c3ccc(C)c(S(=O)(=O)N4CCN(C)CC4)c3)c3ccccc23)cc1 the survival was 80% (inactive). COc1ccc(NC(=O)CSc2ccc3nc(-c4ccccc4)cn3n2)cc1OC was tested, and the survival was 113% (inactive). With COc1ccc(CNC(=O)C(C(C)C)N2Cc3ccccc3C2=O)cc1 (configuration not stated) the survival was -5% (active). With O=C(Nc1ccc(C(=O)N2CCN(c3ccc(Cl)cc3)CC2)cc1)c1nsc2ccccc12 the survival was 72% (inactive). In the case of COc1ccccc1NC(=O)Cn1c(=O)n(CCc2ccccc2)c(=O)c2sc3ccccc3c21, the survival is reported as 74% (inactive). Cc1coc2c(C)c3oc(=O)c(CC(=O)N4CCCCC4)c(C)c3cc12 was tested, and the survival was 79% (inactive). With COc1cc(Cl)c(NC(=O)CN(C)S(=O)(=O)c2ccc3c(c2)CCCC(=O)N3)c(OC)c1 the survival was 83% (inactive). With CCC1CCCCN1C(=O)CSc1nc(-c2ccc(OC)cc2)cc(C(F)(F)F)n1 (configuration not stated) the survival was 1% (active). COc1ccc(NC(=O)c2sc3nc(C)c(C(=O)Nc4ccc(C)cc4C)c(-c4sccc4C)c3c2N)cc1 was tested, and the survival was 91% (inactive). For COc1ccc(-c2noc(-c3ccc(NCc4ccco4)c([N+](=O)[O-])c3)n2)cc1OC, the survival was 43% (active). For CCC(C(=O)Nc1ccc(C)c(Cl)c1)n1c(=O)c(-c2ccccc2NC(C)=O)nc2ccccc21 (configuration not stated), the survival was 63% (inactive). For CCc1ccc(C2=CC(c3cccc(C)c3)n3c(nc4ccccc43)N2)cc1 (configuration not stated), the survival was 80% (inactive). In the case of COc1ccc(C)c2sc(N(Cc3cccnc3)C(=O)COc3ccccc3)nc12, the survival is reported as 85% (inactive). With Cc1ccc(-c2nnc(Nc3ccc(C(N)=O)cc3)c3ccccc23)cc1S(=O)(=O)N1CCCCC1 the survival was 128% (inactive). With O=C(O)c1ccc(CN2CCCCC2)cc1 the survival was 79% (inactive). In the case of CCN1C(=O)c2ccccc2Sc2ccc(NC(=O)Nc3ccc(Br)c(C)c3)cc21, the survival is reported as 71% (inactive). For O=C1/C(=C/C2=Cc3ccccc3OC2)SC(=S)N1C1CCS(=O)(=O)C1 (configuration not stated), the survival was 44% (active). With CCOCCc1nn2c(=O)cc(COC(=O)Cc3ccccc3)nc2s1 the survival was 17% (active). In the case of Cc1ccc2c(c1)-c1onc(C(=O)N3CCN(c4cc(C)ccc4C)CC3)c1CO2, the survival is reported as 66% (inactive). In the case of Cc1ccc(NC(=O)Cn2nc(Cc3ccncc3)c3ccccc3c2=O)c(Cl)c1, the survival is reported as 66% (inactive). For CN(C(=O)c1cc(-c2ccccc2O)on1)c1ccccc1, the survival was 40% (active).
